# Compounds with a hit are over-represented: about 21% of the library has one in this group of screens.
# SARS PLP yeast: SARS-CoV PLP inhibition in yeast | actives 0.19% (n = 330,000) | Potency, µM (doses to about 32.9 µM), for inactives: at the highest dose activity, positive = growth rescue, usual class: activators | S. cerevisiae expressing SARS-CoV PLpro, growth rescue | AID 485353; calls by dose curve; also: potency is read from the fitted curve at half-maximal effect; 0% is about no effect; nearly all actives have a fitted effect of over 55% in size
# Pf growth 96h: inhibits malaria parasite growth, 96 h. P. falciparum luciferase reporter growth, 96 h. Potency, µM (highest dose often 28.7 µM), inactives show at the highest dose activity change, negative = inhibition, most hits filed as inhibitors. actives 6.9% (n = 320,000). AID 504834; also: potency is read from the fitted curve at half-maximal effect; % is scaled to controls: 0 for no effect and ±100 for the full control effect
#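 Cell-based qHTS: luciferase-tagged P. falciparum in erythrocytes (2% hematocrit, 0.05% parasitemia final) incubated with compounds for 96 hours, 37 C, 5% CO2; luciferase detection reagent then added and luminescence measured.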
# Shiga toxin inh: Shiga toxin inhibition | Vero cells, Shiga toxin protein synthesis inhibition reporter | inhibition, % at 38.7 µM | actives 9.2% (n = 290,000); in the data active = inhibition mostly above about 28%, no sharp cut-off; inactive = mostly below about 43%; also: 0% is about no effect
# Pf growth 48h: P. falciparum growth inhibition at 48 hours (one generation) | P. falciparum luciferase growth in erythrocytes, 48 h | Potency, µM (titrated, usually from 28.7 µM), inactives show at the top dose activity change, negative = inhibition, usual class: inhibitors | actives 5.9% (n = 310,000); also: potency is read from the fitted curve at half-maximal effect; % is scaled to controls: 0 for no effect and ±100 for the full control effect
#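 A one-generation exposure of luciferase-tagged malaria parasites in RPMI 1640/Albumax erythrocyte culture, 37 C and 5% CO2. Inhibition is inferred from decreased luminescence after adding detection reagent.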
# NS1 inh: blocks influenza NS1 protein function; Potency, µM (highest dose often 46.1 µM), without a hit: at the highest dose activity, positive = more growth; actives 0.4% (n = 270,000); AID 2326; calls by dose curve; also: potency is read from the fitted curve at half-maximal effect; actives are rising curves; nearly all actives have a fitted effect of over 50% in size
#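 OD600 was taken as the measure of yeast growth restored by compound in an NS1-expressing S. cerevisiae strain. Cells had been washed out of glucose medium and diluted 1:100 into galactose -URA medium, pH 6.0.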
# CHX counter: counter-screen for Shiga toxin inhibitors: cycloheximide protein synthesis inhibition | cell reporter, cycloheximide protein synthesis inhibition counterscreen | max response, % | actives 12% (n = 300,000) | AID 2314; in the data active = max response mostly above about 13%, no sharp cut-off; inactive = mostly below about 14%; also: read at 38.3 µM for the half of the compounds with a filed dose; 0% is about no effect
# Starred values were filed as active, the others as inactive; ? = inconclusive; . = no result shown. Unless noted, calls follow the shape of the dose curve; as a rule, active = well fitted inhibition curve with a large enough effect; inconclusive = small, poorly fitted or top-dose-only effect, or another doubt; inactive = no such curve, though single readings can be large or run the other way.
SMILES,SARS PLP yeast,Pf growth 96h,Shiga toxin inh,Pf growth 48h,NS1 inh,CHX counter
Cc1ccc(/C=N/Nc2nnc(Cl)c3ccccc23)cc1,-50%,185%,46*,210%,-13%,46*
COc1cc2nc(N(CCN(C)C)C(=O)c3ccc(S(=O)(=O)N(C)CC4CCCO4)cc3)sc2cc1OC (stereo not given),2%,?,-6,2%,-8%,-2
CNc1nnc(SCC(=O)c2cc(C)n(C3CC3)c2C)s1,-11%,28%,.,92%,.,.
COc1ccc(CNC(=O)Cn2nnc3ccccc3c2=O)cc1,3%,86%,60*,90%,6%,22*
Fc1ccc(CNc2nc(-c3cccnc3)nc3ccccc23)cc1,-13%,?,-6,12µM*,-38%,7
O=C(c1cc(-c2ccc(Cl)cc2)nc2ccccc12)N1CCC1,0%,?,.,?,.,.
CCC(Sc1nc(C)cc(C)n1)C(=O)Nc1nccs1 (stereo not given),7%,13µM*,-26,?,3%,-8
CCCC(NC(=O)Cc1c(C)c2c(cc(C)c3c(C)coc32)oc1=O)C(=O)O (stereo not given),0%,33%,1,13%,5%,7
CC(C)(C)c1ccc(C(=O)Nc2ccc(CN3CCS(=O)(=O)CC3)cc2)cc1,0%,?,36,-17%,-1%,17*
Clc1cccc(Nc2nc(-c3ccncc3)nc3ccccc23)c1,0%,0.93µM*,44,-17%,-2%,5
COc1ccc(-c2csc3ncnc(N4CCN(S(=O)(=O)c5ccc(C(C)=O)cc5)CC4)c23)cc1,-1%,2.3µM*,.,1.7µM*,.,.
COc1ccc2c(c1)OC[C@H]1[C@H]2N2C(=O)CN(Cc3ccc(Cl)cc3)C(=O)[C@@]2(C)[C@H]1c1ccccc1,-4%,?,.,2.9µM*,.,.
O=C(CCc1ccccc1)N=C1SC2CS(=O)(=O)CC2N1c1ccccc1 (stereo not given),15%,8%,-11,11%,5%,-1
CCCCNC(=O)c1ccc(NC(=O)C2CCCO2)cc1 (stereo not given),0%,17%,10,57%,-9%,11*
O=c1c2cc(Br)ccc2[nH]c(=S)n1Cc1ccccn1,18%,?,11,55%,8%,24*
Cc1cc2nn(-c3ccc(Cl)cc3)nc2cc1N,5%,431%,113*,95%,9%,50*
OCCn1c(SCCOc2ccccc2)nc2ccccc21,-1%,12%,14,.,-53%,2
COc1ccc(NC(=S)N2CCCC2)c(OC)c1,1%,17%,-16,4%,1%,-3
CCOC(=O)c1cn(-c2c(Cl)cccc2Cl)c2cc(Cl)c([N+](=O)[O-])cc2c1=O,13%,8.3µM*,-16,13µM*,-2%,-5
COc1ccccc1C(=O)Nc1ccc2nc(SCC(=O)N(C)C)sc2c1,9%,12µM*,6,?,-14%,2
O=C(CCN1C(=O)[C@@H]2Cc3ccccc3CN2C1=O)N[C@H](C(=O)O)c1ccccc1,3%,-23%,17,23%,16%,-2
O=C(CSc1nnc(CNC(=O)c2c(F)cccc2F)o1)NCc1ccccc1Cl,2%,4%,20,-3%,0%,11
Cc1cc(Cl)nc(Cl)c1C(=O)NCc1ccc(Cl)cc1,-2%,?,-2,14%,0%,-3
COc1cc(OC)c(C(=O)OCC(=O)NC2CCCCCCC2)cc1OC,-5%,.,.,.,.,.
CCN(CC(=O)NCc1cccs1)C(=O)c1ccc(S(=O)(=O)Nc2cccc(C)c2C)cc1,-1%,10%,-1,-1%,-1%,-3
Cc1c2c(nc3ccccc13)OCC2,-20%,23%,-4,45%,9%,-2
CC(/C=C/c1ccccc1)=N\NC(=O)CNC(=O)c1ccccc1Cl,3%,6%,-12,17%,1%,10*
O=C(CCC1CCCN(C(=O)c2cccnc2)C1)NCc1ccccc1F (stereo not given),-2%,-13%,3,12%,3%,17*
CC(=O)NC(c1cccs1)c1cc([N+](=O)[O-])c2cccnc2c1O (stereo not given),?,?,-7,?,-18%,-2
NS(=O)(=O)c1ccc(NC(=O)c2cccc(Cl)c2)cc1,0%,?,-2,7%,3%,2

# Assay outcomes: PubChem BioAssay, National Center for Advancing Translational Sciences (NCATS)
